In PubChem BioAssay (Tox21):
Inconclusive results are not listed. The source made the active and inactive calls. Unless noted, calls follow the shape of the dose curve; as a rule, active = well fitted curve in the direction sought with a large enough effect in the repeat runs; inconclusive = weak or mixed curves; inactive = no such curve, though single readings can be large; an effect the other way counts as inactive or inconclusive.

Legend:
[1] = target: Retinoic acid receptor RXR-alpha (Homo sapiens) (UniProt P19793); assay: qHTS assay to identify small molecule agonists of the RXR signaling pathway (AID 1159527; calls by dose curve; also: nearly all actives have a fitted effect of over 35% in size)
Summary of the method: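 Cells plated at 2,000/well, rested 5 hr at 37 C, pin-dosed with DMSO compound solutions, incubated 16 hr, then loaded with B/G FRET substrate for 2 hr at RT before dual-emission fluorescence reading.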

[2] = qHTS assay to identify small molecule agonists of the RXR signaling pathway - cell viability counter screen (AID 1159529);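 also: HEK 293T cells carrying an RXR-alpha UAS beta-lactamase reporter; series mostly up to about 77 µM; nearly all actives have a fitted effect of over 50% in size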
Summary of the method: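 Steps: seed RXR-alpha-UAS-bla HEK 293T cells in assay medium containing 2% charcoal-stripped FBS; incubate 5 hr; add compounds in DMSO; incubate 16 hr at 37 C; after the bla read, add CellTiter-Glo and read luminescence at 30 min.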

[3] = qHTS assay to identify small molecule antagonists of the retinoid acid receptor (RAR) signaling pathway - cell viability counter screen (AID 1159551); also: nearly all actives have a fitted effect of over 35% in size
Summary of the method: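 Viability of C3RL4 cells is quantified from ATP by luminescence after 6 h treatment at 37 C with compounds and 1 uM retinol.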

[4] = qHTS assay to identify small molecule antagonists of the estrogen related receptor (ERR) signaling pathway from Tox21 library - cell viability counter screen (AID 1224834); also: nearly all actives have a fitted effect of over 30% in size
Summary of the method: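 In this quantitative HTS format, ERR cells receive compounds in DMSO and are incubated for 17.5 h at 37 C. Live-cell protease activity is then detected with CellTiter-Fluor.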

[5] = target: Luciferin 4-monooxygenase (Photinus pyralis) (UniProt P08659); assay: qHTS assay to identify small molecule inhibitors of firefly luciferase (AID 1224835); also: series mostly up to about 120 µM; nearly all actives have a fitted effect of over 25% in size
Summary of the method: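 Biochemical qHTS: compounds run as interplate titrations against purified firefly enzyme, with D-luciferin and ATP each at its KM concentration. Light output recorded by CCD imaging.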

[6] = qHTS assay to identify small molecule antagonists of the constitutive androstane receptor (CAR) signaling pathway - cell viability counter screen (AID 1224837); also: series mostly up to about 92 µM; nearly all actives have a fitted effect of over 45% in size
Summary of the method: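 In quantitative HTS format, compounds at 15 concentrations were applied to HepG2 cells double-transfected with hCAR and CYP2B6-2.2kb under 50 nM CITCO stimulation; live-cell protease activity was read after 23 hr via CellTiter-Fluor.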

[7] = target: Nuclear receptor subfamily 1 group I member 3 (Homo sapiens) (UniProt Q14994); assay: qHTS assay to identify small molecule antagonists of the constitutive androstane receptor (CAR) signaling pathway (AID 1224838); also: nearly all actives have a fitted effect of over 40% in size
Summary of the method: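 CITCO-stimulated (50 nM final) HepG2 cells stably transfected with hCAR and CYP2B6-2.2kb luciferase were exposed to compounds at 15 concentrations for 24 h at 37 C/5% CO2. A luciferase reagent was added and luminescence recorded after 30 min.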

[8] = target: Nuclear receptor subfamily 1 group I member 3 (Homo sapiens) (UniProt Q14994); assay: qHTS assay to identify small molecule agonists of the constitutive androstane receptor (CAR) signaling pathway (AID 1224839);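 also: HepG2 cells stably carrying human CAR and a CYP2B6 luciferase reporter; series mostly up to about 92 µM; nearly all actives have a fitted effect of over 15% in size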
Summary of the method: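 Cells were plated and incubated 4 hrs, then dosed with compounds at 15 concentrations. PK11195 was added to 0.75 uM final. After 24 hrs at 37 C, luciferase luminescence was measured.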

[9] = qHTS assay to identify small molecule antagonists of the estrogen related receptor signaling pathway with the pleiotropic PPARgamma coactivator (PGC) from Tox21 10K library - cell viability counter screen (AID 1224840; active = well fitted cell-killing curve with a large enough effect in the repeat runs, not every such curve was filed as active; also: nearly all actives have a fitted effect of over 40% in size)
Summary of the method: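 Viability counter screen, PGC/ERR cells: 17.5 h compound exposure at 37 C, CellTiter-Fluor fluorescence endpoint.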

[10] = qHTS assay to identify small molecule agonists of the constitutive androstane receptor (CAR) signaling pathway - cell viability counter screen (AID 1224836); also: series mostly up to about 92 µM; nearly all actives have a fitted effect of over 45% in size
Summary of the method: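 Cells were seeded and incubated 4 hrs. Compounds were added across 15 concentrations together with PK11195 at 0.75 uM final. Plates were incubated 23 hrs at 37 C. CellTiter-Fluor was added and fluorescence measured.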

[11] = qHTS assay to identify small molecule antagonists of the estrogen related receptor signaling pathway with the pleiotropic PPARgamma coactivator (PGC) from Tox21 10K library (AID 1224841; call rule not given here; also: series mostly up to about 92 µM; actives are mostly falling curves and most rising ones were filed inactive; nearly all actives have a fitted effect of over 50% in size)
Summary of the method: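 In the PGC/ERR line, DMSO solutions of test chemicals are pin-delivered to 2,000 cells/well six hours after dispensing. Following eighteen hours' incubation, One-Glo reagent is added and luminescence recorded.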

[12] = qHTS assay to identify small molecule agonists of the estrogen related receptor signaling pathway with the pleiotropic PPARgamma coactivator (PGC) from Tox21 10K library (AID 1224842); also: nearly all actives have a fitted effect of over 15% in size
Summary of the method: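 PGC/ERR reporter cell line, 2,000 cells per well, incubated 6 h at 37 C before 23 nL compound in DMSO was added. After 18 h at 37 C, One-Glo luminescence read following 30 min at room temperature.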

[13] = qHTS assay to identify small molecule antagonists of the retinoic acid receptor (RAR) signaling pathway (AID 1159552; also: nearly all actives have a fitted effect of over 50% in size)
Summary of the method: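 Retinol at 1 uM final stimulated RARE-luciferase expression in C3RL4 cells exposed to test compounds for 6 hr at 37 C. Reduced luminescence, read 30 min after detection reagent, indicated pathway antagonism.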

[14] = qHTS assay to identify small molecule agonists of the retinoic acid receptor (RAR) signaling pathway (AID 1159553)
Summary of the method: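 Compounds dissolved in DMSO were pinned onto C3RL4 cells seeded the previous day, and plates were held 6 hr at 37 C. RARE-driven luciferase output was then read by luminescence.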

Measured: Potency

Luciferin 4-monooxygenase (Photinus pyralis), sequence (P08659 whole entry, looked up): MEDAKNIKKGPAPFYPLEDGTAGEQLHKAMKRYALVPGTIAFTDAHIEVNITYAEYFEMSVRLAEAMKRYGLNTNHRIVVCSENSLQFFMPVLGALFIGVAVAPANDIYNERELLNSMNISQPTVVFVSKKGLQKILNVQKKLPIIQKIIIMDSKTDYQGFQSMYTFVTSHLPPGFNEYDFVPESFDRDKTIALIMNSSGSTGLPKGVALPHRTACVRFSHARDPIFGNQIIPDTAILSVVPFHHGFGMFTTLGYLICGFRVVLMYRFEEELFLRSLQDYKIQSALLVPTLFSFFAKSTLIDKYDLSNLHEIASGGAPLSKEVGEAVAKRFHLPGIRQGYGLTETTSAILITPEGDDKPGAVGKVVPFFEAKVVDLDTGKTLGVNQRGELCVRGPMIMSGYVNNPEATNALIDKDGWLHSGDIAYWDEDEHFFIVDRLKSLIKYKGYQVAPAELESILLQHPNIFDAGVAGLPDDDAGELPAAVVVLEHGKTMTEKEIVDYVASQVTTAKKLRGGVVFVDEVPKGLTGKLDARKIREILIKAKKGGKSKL
Nuclear receptor subfamily 1 group I member 3 (Homo sapiens), sequence (Q14994 whole entry, looked up): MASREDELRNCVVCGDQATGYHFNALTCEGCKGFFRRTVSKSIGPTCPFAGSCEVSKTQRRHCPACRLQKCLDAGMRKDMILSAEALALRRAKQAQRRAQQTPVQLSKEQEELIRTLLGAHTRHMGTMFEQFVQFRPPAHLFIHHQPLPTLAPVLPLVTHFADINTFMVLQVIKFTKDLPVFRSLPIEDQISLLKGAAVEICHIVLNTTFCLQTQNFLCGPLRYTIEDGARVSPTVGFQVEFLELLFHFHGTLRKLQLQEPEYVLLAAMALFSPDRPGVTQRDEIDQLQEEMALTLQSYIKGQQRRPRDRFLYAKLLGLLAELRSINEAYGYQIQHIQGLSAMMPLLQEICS
Retinoic acid receptor RXR-alpha (Homo sapiens), sequence (P19793 whole entry, looked up): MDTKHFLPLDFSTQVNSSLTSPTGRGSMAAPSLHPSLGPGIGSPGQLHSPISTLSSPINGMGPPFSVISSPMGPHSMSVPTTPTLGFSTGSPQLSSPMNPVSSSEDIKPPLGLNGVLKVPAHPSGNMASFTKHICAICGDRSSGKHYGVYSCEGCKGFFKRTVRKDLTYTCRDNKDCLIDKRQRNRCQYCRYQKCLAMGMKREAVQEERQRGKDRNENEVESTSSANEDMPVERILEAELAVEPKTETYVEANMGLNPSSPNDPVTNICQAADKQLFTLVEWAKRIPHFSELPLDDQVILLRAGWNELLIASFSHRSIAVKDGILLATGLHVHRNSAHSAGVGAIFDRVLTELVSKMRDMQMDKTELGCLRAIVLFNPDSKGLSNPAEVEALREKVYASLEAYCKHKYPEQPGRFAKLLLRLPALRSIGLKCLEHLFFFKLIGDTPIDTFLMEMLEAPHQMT

C=COCCOCCOCCOC=C
inactive: [1] | [2] | [3] | [4] | [5] | [6] | [7] | [8] | [9]

COc1cc(NS(=O)(=O)c2ccc(N)cc2)nc(OC)n1
inactive: [1] | [2] | [3] | [4] | [5] | [10] | [6] | [7] | [8] | [9] | [11] | [12]

BrCCCCCBr
inactive: [1] | [2] | [3] | [4] | [5] | [10] | [6] | [7] | [8] | [9] | [11] | [12]

COc1ccc(Br)c(C)c1
inactive: [1] | [2] | [3] | [4] | [5] | [10] | [6] | [7] | [8] | [9] | [11] | [12]

CO[C@@H]1[C@@H](OC(N)=O)[C@@H](O)[C@H](Oc2ccc3c(O)c(NC(=O)c4ccc(O)c(CC=C(C)C)c4)c(=O)oc3c2C)OC1(C)C
inactive: [1] | [2] | [3] | [4] | [5] | [6] | [7] | [8] | [9] | [11] | [12]

C=C(C)C(=O)OCCNC(C)(C)C
inactive: [1] | [2] | [3] | [4] | [5] | [10] | [6] | [7] | [8] | [9] | [11] | [12]

CC(C)(C)c1n[nH]c(=S)n(N)c1=O
inactive: [1] | [2] | [3] | [4] | [5] | [10] | [6] | [7] | [8] | [9] | [11] | [12]

C=C1CC/C=C(\C)CC[C@@H]2[C@@H]1CC2(C)C
inactive: [1] | [2] | [3] | [4] | [5] | [10] | [6] | [7] | [8] | [9] | [11] | [12]

Cc1cc(NC(=O)C2=C(O)c3ccccc3S(=O)(=O)N2C)no1
inactive: [1] | [2] | [13] | [14] | [4] | [10] | [6] | [9]

C=C(C)C(=O)OCCN(CC)CC
inactive: [1] | [2] | [4] | [5] | [10] | [6] | [7] | [8] | [9]

CCCOC(OCCC)OCCC
inactive: [1] | [2] | [3] | [4] | [6] | [7] | [8] | [9] | [11] | [12]
